High-throughput results (PubChem)
Sampled rows, rich in hits. Any-hit rate of the full collection: about 19%.
HT1080NT lethal: kills 2HG-producing HT-1080-NT fibrosarcoma cells | HT-1080-NT fibrosarcoma viability, CellTiter-Glo ATP luminescence, 48 h | Potency, µM (highest dose often 46.1 µM), inactives show at the top dose activity, negative = less viability, actives largely listed as cytotoxic | hit rate 1.6% among 360,000 | AID 686970;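 note: NT is the 2HG producing partner of a matched IDH1 knockdown line; potency is the fitted concentration of half-maximal effect; 0% = DMSO-treated cells and -100% = media-only wells without cells; nearly all actives have a fitted effect of over 55% in size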
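Viability by CellTiter-Glo luminescence after 48 h compound exposure at 37C of HT-1080-NT cells (750/well, RPMI, 5% FBS). % activity scaled between DMSO wells and medium-only wells, then curve-fitted and categorized by curve class.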
HT1080 IDH1KD tx: kills HT-1080 cells with IDH1 knockdown | Potency, µM (top dose mostly 46.1 µM), for inactives: top-dose activity, negative = toxicity, usual class: cytotoxic | AID 686971 | HT-1080 IDH1 knockdown viability, ATP luminescence, 48 h | hit rate 2% among 360,000;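 note: potency is the fitted concentration of half-maximal effect; 0% = DMSO wells and -100% = cell-free medium wells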
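CellTiter-Glo luminescence after 48 h compound exposure at 37 degrees C of IDH1-knockdown HT-1080 cells in 5% FBS RPMI. %Activity scaled between DMSO wells and cell-free media wells, with curves fitted and assigned curve classes.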
DT40 TDP1 no CPT: qHTS for Inhibitors of human tyrosyl-DNA phosphodiesterase 1 (TDP1): qHTS in cells in absence of CPT; DT40 Tdp1-/- hTDP1 cells, no CPT, ATP luminescence, 48 h; Potency, µM (highest dose often 46.2 µM), inactives show at the top dose activity change, negative = growth inhibition, most hits filed as inhibitors; hit rate 15% among 420,000; AID 686978, 2013; note: potency is the fitted concentration of half-maximal effect; nearly all actives have a fitted effect of over 55% in size
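DT40 Tdp1-/-;hTDP1 cells, no CPT (DMSO vehicle only), 400 cells/well; compounds pin-transferred; ≥48 hr, 37 °C; CellTiter-Glo 30 min RT dark, luminescence read.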
DT40 TDP1 CPT: growth inhibition of DT40 Tdp1-/-;hTDP1 cells with camptothecin (screen for TDP1 inhibitors); chicken DT40 Tdp1-/-;hTDP1 cells + 20 nM CPT, ATP luminescence, 48 h; Potency, µM (top dose mostly 46.2 µM), for inactives: at the top dose activity change, negative = growth inhibition, usual class: inhibitors; hit rate 12% among 420,000; AID 686979; note: potency is the fitted concentration of half-maximal effect; nearly all actives have a fitted effect of over 55% in size
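Cell growth measured by CellTiter-Glo luminescence after a minimum 48 h, 37 C compound exposure with 20 nM CPT in Tdp1-knockout DT40 cells stably expressing hTDP1, seeded 400/well; qHTS titration format.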
ELG1 repair inh: inhibitors of ELG1-dependent DNA repair in HEK293T cells. HEK293T ELG1-luciferase reporter, luminescence, 16 h; DNA damage induced by 5-fluorouridine. Potency, µM (top dose mostly 46.1 µM), without a hit: at the top dose activity change, negative = inhibition, usual class: inhibitors. hit rate 2.3% among 330,000; note: potency is the fitted concentration of half-maximal effect; nearly all actives have a fitted effect of over 55% in size
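Cells (2,000 per well) received 5-fluorouridine plus test compound or DMSO and were incubated 16 hr at 37 °C, 5% CO2. Luciferase activity was read by luminescence 30 min after ONE-Glo addition; signal suppression marked inhibition of damage-induced ELG1 function.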
IL-1B inflam inh: inflammasome signaling inhibition, IL-1 beta readout. activity change, % at 57.5 µM. THP-1 LPS/ATP IL-1B secretion, AlphaLISA, 16 h; stronger effect = lower value. hit rate 4.7% among 360,000; in the data active = activity change below about -50%; inconclusive = mostly about -30% to -49%
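THP-1 cells pretreated 1 hr with compounds (up to 57.5 uM final), then stimulated with LPS (250 ng/mL final) plus ATP (1.25 mM final); secreted IL-1B measured by AlphaLISA after 16 hr, decreased signal indicating inhibition.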
Numbers without * were called inactive; ? = inconclusive; / = not tested or not shown; [ ] = another dose, or the depositor's remark. Unless noted, calls come from the whole dose curve; as a rule, active = well fitted curve in the direction sought with a large enough effect; inconclusive = small, poorly fitted or top-dose-only effect, or another doubt; inactive = no such curve, though single readings can be large; an effect the other way counts as inactive or inconclusive. Unless noted, % is set by controls: 0 for no effect and ±100 for the full control effect.

SMILES	HT1080NT lethal	HT1080 IDH1KD tx	DT40 TDP1 no CPT	DT40 TDP1 CPT	ELG1 repair inh	IL-1B inflam inh
O=C1N[C@@H](Cc2c[nH]c3ccccc23)COC(=O)[C@@H](Cc2ccc(F)cc2)CC/C=C/C[C@@H]1CC(=O)N(CCO)Cc1ccccc1	-20%	?	26µM*	?	21µM*	-60*
c1ccc(C(Cc2nc(-c3ccccn3)no2)c2ccccc2)cc1	-10%	-5%	16µM*	?	?	-2
COc1cccc(CN(C)C(=O)c2ccc(S(=O)(=O)N3CCCC3)cc2)c1OC	6%	-6%	?	?	11%	-1
Cc1c(OC(C)C(=O)NCc2ccccn2)ccc2c3c(c(=O)oc12)CCCC3 (stereo unspecified)	-8%	-13%	?	13µM*	?	-28
O=C(CNc1cc(S(=O)(=O)N2CCOCC2)ccc1NCC1CCCO1)Nc1ccc(F)c(F)c1 (stereo unspecified)	0%	-16%	-27%	?	?	-14
Cc1ccc(C)c(CS(=O)(=O)c2cn(CC(=O)N(C(C)C)C(C)C)c3ccccc23)c1	/	/	12µM*	15µM*	/	/
Cc1cc(F)ccc1C(O)c1ncc(-c2ccccc2)[nH]1 (stereo unspecified)	-9%	-9%	-18%	-27%	/	43
NC(=S)NN=Cc1nccc2c(C(F)(F)F)cccc12	?	?	0.73µM*	0.52µM*	/	127
CC1CN(S(=O)(=O)c2ccc(NC(=O)c3cc(-c4ccccc4O)n[nH]3)cc2)CC(C)O1 (stereo unspecified)	?	?	?	21µM*	20µM*	-51*
Cc1ccc(OCc2nnc(SCC(=O)N3C(C)CCCC3C)o2)cc1 (stereo unspecified)	-2%	-16%	?	-18%	4%	-6
Cc1ccc2oc(=O)c3cnn(CC(=O)NC4CCN(Cc5ccccc5)CC4)c3c2c1	2%	4%	21µM*	16µM*	?	-10
CCOC(=O)N1CCN(c2nc(CN3CCCCC3CCO)nc3c(C)cccc23)CC1 (stereo unspecified)	/	/	-16%	6%	/	/
COc1cccc(C2=CC(=O)C[C@H](c3ccc(Cl)cc3)C2)c1OC	-17%	-10%	?	23µM*	21µM*	?
Cc1ccc(CNc2nc(CN3CCSCC3)nc3ccccc23)o1	/	/	?	1%[9.04 µM]	/	/
COc1ccc(OCC2c3cc(OC)c(OC)cc3CCN2C(=O)COc2ccc(Cl)cc2Cl)cc1 (stereo unspecified)	/	/	16µM*	?	/	/
O=C(C1CCCN(S(=O)(=O)c2ccc(Br)s2)C1)N1CCN(c2cccc(Cl)c2)CC1 (stereo unspecified)	/	/	21µM*	16µM*	/	/
COc1ccccc1NC(=O)c1cc(Br)ccc1Cl	-6%	-2%	1%	-3%	-7%	57
COc1c(/C=N/Nc2ccc([N+](=O)[O-])cc2[N+](=O)[O-])c(C)nn1-c1ccccc1	10%	8%	?	?	-8%	-4
Cc1ccnn1CCC(=O)O	?	15%	25%	0%	1%	4
CCn1c2c(c(=N)c3ccccc31)CCC2	?	?	-25%	5%	21µM*	-2
O=C(NCC(c1ccco1)S(=O)(=O)c1cccs1)c1ccccc1F (stereo unspecified)	/	/	?	-27%	/	/
Cc1ccc(-c2nn(-c3ccccc3)cc2/C=N/NS(=O)(=O)c2ccccc2)cc1	?	?	?	29µM*	?	-21
Cc1ccc(S(=O)(=O)N2CCC(C(=O)OCC(=O)N3C(C)CCCC3C)CC2)cc1C (stereo unspecified)	11%	8%	-13%	-26%	/	16
COc1cccc(NC(=O)C(NC2CCCC2)c2ccccc2)c1 (stereo unspecified)	-12%	-11%	?	?	1%	13
COc1ncc2nc(-c3cc(F)cc(F)c3)c(=O)n(CCc3ccccc3)c2n1	/	/	-4%	1%	/	/
